Assay outcomes (PubChem BioAssay)
D1 antagonist = Antagonist of Human D 1 Dopamine Receptor: qHTS; D(1A) dopamine receptor (Homo sapiens), P21728; HEK293 TREx D1 cells, calcium flux, dopamine EC80; active compounds read low; activity change, negative = inhibition, % at 10 µM; actives 3.2% (n = 360,000); AID 504652, 2011; in the data active means activity change below about -30%; further: on the % scale 0 is the no-effect control and ±100 the full control effect
Target sequence (P21728 whole entry, looked up): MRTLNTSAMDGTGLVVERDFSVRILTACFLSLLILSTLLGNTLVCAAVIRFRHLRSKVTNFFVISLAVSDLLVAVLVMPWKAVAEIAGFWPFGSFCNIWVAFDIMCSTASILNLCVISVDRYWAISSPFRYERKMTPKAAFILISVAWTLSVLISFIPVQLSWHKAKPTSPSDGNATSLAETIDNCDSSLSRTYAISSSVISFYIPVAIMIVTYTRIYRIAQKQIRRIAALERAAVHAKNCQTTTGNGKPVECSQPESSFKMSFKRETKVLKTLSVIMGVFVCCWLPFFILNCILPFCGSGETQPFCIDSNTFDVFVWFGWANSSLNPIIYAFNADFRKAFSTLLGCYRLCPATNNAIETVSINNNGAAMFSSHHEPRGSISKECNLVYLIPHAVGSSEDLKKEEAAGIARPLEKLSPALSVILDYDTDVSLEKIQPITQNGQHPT
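After overnight tetracycline induction at 30 C, force-coupled D1 HEK293 cells took up a no-wash calcium dye at room temperature. Compounds were added and monitored 180 s, and the response to EC80 dopamine was then recorded.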
TRHR enhancer = qHTS for Small Molecule Agonists and Allosteric Enhancers of Human TRH Receptor: Primary Screen for Enhancers; actives 0.66% (n = 360,000); enhancement, % at 2 µM; AID 493056, 2011; TRHR cells, fluo-8 calcium fluorescence, EC20 TRH enhancement; in the data active means enhancement above about 30%; further: 0% is about no effect
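Enhancer read-out: after compound pinning and an initial kinetic agonist-mode read, an EC20 of TRH (10 nM final) was injected and fluo-8 calcium signal (Ex 480/Em 530) followed at 1 s/cycle for 100 cycles in TRHR-expressing cells.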
GRP78 ERSR act = qHTS for Inducers of the Endoplasmic Reticulum Stress Response (ERSR) in Human Glioma: qHTS | U87-MG GRP78 promoter luciferase reporter, 16 h | Potency, µM, for inactives: at the highest dose activation, usual class: activators | actives 0.02% (n = 420,000); active means well fitted activation curve with a large enough effect; further: potency means the concentration at half of the fitted maximal effect; series mostly up to about 76 µM; % of control where 0% means no effect; nearly all actives have a fitted effect of over 35% in size
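Stably transfected U87-MG human glioma cells carrying a GRP78-based luminescent sensor were seeded at 1000 cells/well, pin-dosed with compounds and incubated 16 h. Luciferase reagent was then added, and end-point luminescence was read after 10 min at room temperature.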
TRHR ag = qHTS for Small Molecule Agonists and Allosteric Enhancers of Human TRH Receptor: Primary Screen for Agonists. Thyrotropin-releasing hormone receptor (Homo sapiens), P34981. TRHR cells, calcium flux fluo-8, FDSS agonist mode. activation, % at 2 µM. actives 0.18% (n = 360,000). AID 493084, 2011; further: 0% is about no effect
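Fluo-8-loaded TRHR cells; 10 s baseline, compound added, kinetic Ca2+ fluorescence read 1/s, agonist mode.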
D1 potentiator = Potentiators of Human D1 Dopamine Receptor: qHTS; D(1A) dopamine receptor (Homo sapiens), P21728; HEK293 TREx D1 cells, calcium flux, dopamine EC20 potentiation; potentiation, % at 10 µM; actives 0.036% (n = 360,000); AID 504651, 2011; in the data active means potentiation above about 30%; further: 0% is about no effect
D1 ag = Allosteric Agonists of the Human D1 Dopamine Receptor: qHTS. HEK293 T-REx D1 cells, calcium flux, agonist mode. activation, % at 2 µM. actives 1% (n = 360,000). AID 504660, 2011; further: 0% is about no effect
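Agonism was scored from calcium flux recorded over 180 s (1 read/s) after pintool compound addition, following a 10-cycle baseline. Cells were inducible force-coupled HEK293 TREx D1, plated overnight at 30 C and loaded with no-wash calcium dye.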
* marks the source's active call; other numbers are inactive results; / = no result given; ! = not confirmed by another sample. Only some compounds are listed: those with a hit (about 4% of all), similar ones and a draw of the others. Unless noted, no stated cut-off is given here; in the data, active means activation above about 30%; inactive means the rest.

SMILES | D1 antagonist | TRHR enhancer | GRP78 ERSR act | TRHR ag | D1 potentiator | D1 ag
CCOc1ccc(N2CC(C(=O)Nc3ccc(S(=O)(=O)Nc4ncccn4)cc3)CC2=O)cc1 (configuration not stated) | / | 31.9* | 1.3% | 0.1 | -0.8 | -1.5
COC(=O)C1=C(C(=O)OC)[C@]2([C@@H]3C/C=C\CN[C@@H](Cc4ccccc4)C(=O)N3Cc3ccccc3)C=C[C@H]1O2 | / | / | 0.1% | / | / | /
Cc1cc(C(F)F)n2nc(C(=O)Nc3cccc(C(F)(F)F)c3)nc2n1 | -39.6* | 2.3 | -3.1% | 0.0 | -5.4 | -0.8
O=C(N/N=C/c1ccco1)c1cc(-c2ccc(Cl)s2)[nH]n1 | -43.4* | 5.5 | 0.5% | -1.3 | -1.1 | 28.3
Cn1cc(S(=O)(=O)N2CCc3ccccc32)cc1C(=O)Nc1ccc(Cl)cc1 | -36.8* | -0.4 | -2.3% | -0.3 | -1.6 | 7.3
CCc1ccc(NC(=O)C/C(C)=N/NC(=O)OCc2ccc(OC)cc2)cc1 | -3.1 | -2.9 | 2.8% | -1.0 | -1.8 | -0.6
O=C(Oc1ccc(OC(=O)C2CCC2)cc1)C1CCC1 | -35.6* | -1.0 | 0.8% | -0.4 | -0.4 | 2.4
CC(Sc1nnc(-c2ccc(Cl)cc2Cl)n1Cc1ccccc1)C(=O)Nc1nccs1 (configuration not stated) | -45.6* | 0.2 | -0.8% | -1.8 | 1.8 | 0.1
COc1ccc(N2CCN(C3CCN(S(=O)(=O)c4ccc(F)cc4)CC3)CC2)cc1 | -3.4 | -1.8 | -3.9% | 0.2 | -0.8 | 3.1
CCCCCC(=O)NNC(=O)c1c(O)c2ccccc2n(CC)c1=O | -28.2 | -4.1 | 0.8% | -0.8 | -4.5 | 0.5
Cc1cc(C(=O)NC2CCCc3c2cnn3-c2ccc(C(C)(C)C)cc2)nn1C (configuration not stated) | -34.9* | 2.4 | -1.7% | 1.5 | 4.7 | 3.8
Cc1ccccc1N=C(NOCc1ccc(Cl)cc1Cl)c1nonc1N | -47.9* | 21.1 | -5.1% | -2.1 | -5.7 | 3.0
CCn1cc(C(=O)N2CCN(c3cccc(Cl)c3)CC2)c2cc(OC)c(OC)cc2c1=O | -52.8*! | -4.7 | -2.1% | -0.6 | 0.2 | 3.8
CN(C)C=Nc1nonc1-c1ccccc1 | 4.8 | -0.6 | -1.2% | 0.2 | -1.6 | 2.1
Cc1[nH]c2ccccc2c1/C=N/n1cnnc1 | -7.4 | -5.0 | -8.5% | -0.4 | -7.6 | 1.5
COc1ccc(NC(=O)CS(=O)(=O)c2cn(CC(=O)N(C(C)C)C(C)C)c3ccccc23)c(OC)c1 | 2.5 | -1.8 | -3.8% | -0.9 | 8.2 | 0.3
N#CC(c1ccccc1)C(CC(=NO)c1ccccc1)c1ccccc1 (configuration not stated) | / | / | -0.9% | / | / | /
CC(C)(C)NC[C@@H](O)COc1cccc2c1CCCC2=O | -1.4 | -7.4 | -5.1% | 0.7 | -5.2 | 0.0
COc1ccc(NC(=O)Nc2cccs2)cn1 | -6.1 | 0.5 | 7.7% | 0.4 | -6.2 | 6.8
O=C(COC(=O)c1cccs1)NCCC1=CCCCC1 | 1.3 | 16.1 | 0.9% | -1.5 | -5.5 | 2.8
CCOc1ccccc1NC(=O)c1nc(S(=O)(=O)Cc2cccc(C)c2)ncc1Cl | -31.3*! | -7.4 | -2.4% | 0.7 | -4.5 | 2.2
COC1=CC(=Cc2c(N)n3nc(CC(=O)N4CCOCC4)sc3nc2=O)C=C(OC)C1=O | 0.0 | 8.4 | -6.3% | -0.4 | 1.5 | 190.7*
CCOC(=O)c1ccc2c(c1)nc(SCC(=O)c1ccco1)n2CC | -33.9* | -1.8 | 5.0% | -0.6 | -2.4 | 0.0
Cc1c(OC(=O)CNC(=O)OC(C)(C)C)ccc2c3c(c(=O)oc12)CCC3 | -42.6* | -2.0 | -2.0% | -0.6 | -9.7 | 4.4
COC(=O)/C(=C\C=C\c1ccccc1)NC(=O)c1ccccc1 | -30.4* | -4.3 | -0.3% | -0.4 | -5.5 | 0.1
SMILES | D1 antagonist | TRHR enhancer | GRP78 ERSR act | TRHR ag | D1 potentiator | D1 ag
O=C(CN1CCN(S(=O)(=O)c2ccccc2)CC1)Nc1ccc2c(c1)OCO2 | -32.2* | -6.2 | -3.3% | -0.1 | -7.3 | 0.0
COc1ccc(CCNC(=O)CCOc2ccc(C)cc2)cc1OC | -17.7 | -9.4 | -2.5% | 0.6 | 0.1 | 1.3
COc1ccc(C(c2sc3nc(C)nn3c2O)N2CCN(Cc3ccccc3)CC2)cc1OC (configuration not stated) | -50.9* | 7.1 | -3.0% | -0.2 | -11.1 | 1.9
ONC(=NCc1ccccc1)c1ccccc1 | / | / | -1.2% | / | / | /
COc1ccc(NC(=O)CCNS(=O)(=O)c2cccc3nonc23)cc1Cl | -5.6 | -5.3 | -4.8% | -0.6 | / | 8.0
Cc1ccc(OC(=O)c2cccc(S(=O)(=O)N3CCN(C)CC3)c2)c(Br)c1 | -32.2* | -4.7 | -3.5% | -0.4 | -10.4 | 5.6
Cc1ccc(OCCCNC2CCCC2)cc1 | 9.8 | 1.8 | -2.5% | 1.8 | -4.6 | 6.3
O=C(C1=C[C@H](c2ccc(Br)cc2)C[C@H](OCCCCO)O1)N1CCN(Cc2ccccc2)CC1 | -30.5* | -10.0 | -1.9% | -0.6 | -3.0 | 7.2
CCN(CC(=O)Nc1c(F)cccc1F)C(=O)Cc1c[nH]c2ccccc12 | / | / | -6.8% | / | / | /
c1ccc(Cn2ccnc2SCc2nnc(-c3ccccc3)o2)cc1 | -0.6 | -4.2 | 1.3% | 0.7 | -7.0 | 3.0
CCCCOC(=O)c1ccc(O)cc1 | 6.6 | -0.8 | 5.6% | -0.2 | -3.1 | -4.1
Cc1cccc(N2C(=O)N(Cc3cc(=O)n4ccccc4n3)c3ccccc3S2(=O)=O)c1 | -68.6* | 7.1 | -1.1% | -0.2 | 3.4 | 0.3
COc1ccc(N2CCN(C(=O)CNC(=O)c3cccs3)CC2)cc1 | -2.4 | 2.8 | -3.6% | -0.1 | 1.8 | 2.5
CCN1CCN(c2ccc(NC(=O)c3ccc(F)cc3)cc2Cl)CC1 | -39.8* | 0.6 | -2.7% | 0.7 | -16.6 | 13.2
C/C(=N\Nc1ncc(Cl)cc1Cl)c1ccccn1 | -40.5* | 4.5 | -15.3% | 5.2 | -1.9 | 3.3
Brc1ccc(OCc2cn3ccccc3n2)cc1 | / | 5.0 | -3.5% | -1.0 | -9.2 | -2.2
CCN(Cc1ccccc1)S(=O)(=O)c1ccc(F)c(C(=O)Nc2cc(C)ccc2OC)c1 | -11.9 | 0.0 | -4.3% | 0.5 | -2.4 | 4.4
